87 molecules from PubChem BioAssay AID504850 (National Center for Advancing Translational Sciences (NCATS), 2011) can be followed below.

SMILES strings stand for the structures. Hit rate of the full screen: of about 2,300 compounds, about 1,200 (52%) were called active. Not shown: some 34% with an inconclusive outcome. So high a share suggests a set chosen from earlier hits. The list shows a part of the results. Unmarked numbers belong to inactive results. Calls follow the shape of the dose curve; as a rule, active = well fitted inhibition curve with a large enough effect; inconclusive = small, poorly fitted or top-dose-only effect, or effect the other way; inactive = no such curve, though single readings can be large or run the other way.
% is scaled to controls: 0 for no effect and ±100 for the full control effect; potency is read from the fitted curve at half-maximal effect.

A short description of this test: Confirmation screen for delayed death inhibitors of the malarial parasite plastid, 48 hour incubation. Also: nearly all actives have a fitted effect of over 65% in size. The note with it: P. falciparum-infected erythrocytes, luciferase growth; series mostly up to 28.7 µM; activity change, negative = inhibition: at the top concentration. The method in brief: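 Erythrocytes infected with luciferase-expressing P. falciparum (2% hematocrit, 0.1% parasitemia) incubated with compounds 48 hours at 37 C, 5% CO2, in RPMI/Albumax. Growth inhibition scored as reduced luminescence after detection reagent.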
For the molecule `COc1ccc(OC)c(NC(=O)c2nc(S(=O)(=O)Cc3ccccc3)ncc2Cl)c1`, the “activity change, negative = inhibition” value was -17.6%.

For the molecule `Cc1c(OC(C)C(=O)N2C[C@H]3C[C@@H](C2)c2cccc(=O)n2C3)ccc2c3c(c(=O)oc12)CCC3` (some centres not stated), the Potency was 12.6 µM (active).

For the molecule `COc1ccc(Nc2cccc(Cl)c2)c(C(=O)O)c1`, the “activity change, negative = inhibition” value is -15.3%.

Regarding `O=C/C=C/c1c(-c2ccccc2)cc2oc3ccccc3cc1-2`, the “activity change, negative = inhibition” value is -24.6%.

As to `COc1ccc(NC(=O)c2ccc(CN3CCN(c4ccccc4)CC3)cc2)cc1OC`, the Potency is 10 µM (active).

With `C=CCNC(=S)N/N=C/c1ccc(-c2cc(Cl)ccc2Cl)o1`, the Potency is 12.6 µM (active).

Consider `Cc1onc(NC(=O)c2ccc([N+](=O)[O-])o2)c1Br`, for which the Potency was 12.6 µM (active).

In the case of `CN(C)CCn1c(=O)n(Cc2ccco2)c(=O)c2c3c(sc21)CCCCC3`, the Potency was 12.6 µM (active).

As for `O=c1[nH]c(=O)n(Cc2ccco2)c2c1C(C(F)(F)F)(C(F)(F)F)N=C(CCc1ccccc1)N2`, the Potency is 11.2 µM (active).

Take `O=C(COC(=O)c1ccc(F)c(S(=O)(=O)N2CCOCC2)c1)Nc1ccc2[nH]c(=O)[nH]c2c1`: the “activity change, negative = inhibition” value was -10.8%.

For `O=C(Nn1c(COc2ccccc2)nc2ccccc2c1=O)C(Cl)(Cl)Cl`, the “activity change, negative = inhibition” value is -23.8%.

Consider `CCc1ccc(/C=N/n2c(C)cc(C)c(C#N)c2=O)cc1`, for which the Potency is 6.31 µM (active).

With `O=C(Nc1nnc(SCC(=O)N2CCCC2)s1)C1CC(=O)N(c2ccc(F)cc2)C1` (configuration not stated), the Potency is 11.2 µM (active).

On to `N#CCCn1nc(-c2ccc(Cl)cc2)cc1Nc1ccccc1NC(=O)C(F)(F)F`, for which the “activity change, negative = inhibition” value is -22.3%.

Turning to `CCOc1ccc(-c2cc(C(=O)N/N=C(\C)c3cccnc3)c3ccccc3n2)c(OCC)c1`, the Potency was 14.1 µM (active).

`O=C(Nc1ccccc1O)c1ccc([N+](=O)[O-])cc1`: the Potency was 15.8 µM (active).

On to `O=C(CCN1C(=O)/C(=C\c2ccc(F)cc2)SC1=S)Nc1ccccc1`, for which the “activity change, negative = inhibition” value was 7.17%.

In the case of `Cc1[nH]c2ccccc2c(=O)c1C(=O)/C=C/c1ccccc1`, the Potency was 6.31 µM (active).

Take `COc1ccc(-c2cn(-c3ccccc3)c3[n+]2CCS3)cc1`: the Potency was 3.16 µM (active).

In the case of `Cc1oc(=O)c(NC(=O)c2ccc(Cl)cc2)cc1C(=O)c1ccccc1`, the “activity change, negative = inhibition” value is -5.78%.

On to `C=C[C@]1(C)C[C@@H](OC(=O)CSCCN(CC)CC)[C@]2(C)C(C)CC[C@]3(CCC(=O)[C@H]32)[C@@H](C)[C@@H]1O` (some centres not stated), for which the Potency is 14.1 µM (active).

On to `CSc1ccccc1OCc1cc(C(=O)NCCn2ccnc2C)no1`, for which the “activity change, negative = inhibition” value is 15.8%.

In the case of `COc1ccc(CC(=O)NNC(=O)CN(C)S(=O)(=O)c2ccc(Cl)cc2)cc1OC`, the “activity change, negative = inhibition” value is -28.2%.

As to `CC(C)NC(=S)N/N=C/c1sc(N2CCCCC2)nc1-c1cccs1`, the Potency was 6.31 µM (active).

In the case of `O=C(NCc1ccccc1)C(c1cccnc1)N(C(=O)c1ccccn1)c1ccccc1F` (configuration not stated), the “activity change, negative = inhibition” value was -19.9%.

For `Nc1ccc(-c2c3ccc(=O)cc-3oc3cc(O)ccc23)c(C(=O)O)c1`, the “activity change, negative = inhibition” value is 3.65%.

With `CCOC(=O)C1CCCN(C(=O)c2cc3cc4ccc(OC)cc4nc3o2)C1` (configuration not stated), the Potency is 11.2 µM (active).

As for `Cc1noc(C)c1C(=O)Nc1nc(-c2ccc(F)cc2)cs1`, the “activity change, negative = inhibition” value was 12.2%.

Turning to `Cc1ccc(NS(=O)(=O)c2ccc(-c3cnc(C4CC4)o3)cc2)c(C)c1`, the Potency was 5.01 µM (active).

`COc1cc(CNC(=O)CCn2nc(C)c3c(C)n(-c4ccccc4)nc3c2=O)cc(OC)c1OC`: the Potency was 12.6 µM (active).

For `CN(C)S(=O)(=O)c1cc(NC(=O)c2cc(=O)c3ccccc3o2)ccc1Cl`, the Potency was 11.2 µM (active).

For `CCOC(=O)Cn1c(S(=O)(=O)Cc2cccc(F)c2)nc(-c2ccccc2)c1-c1ccccc1`, the Potency was 11.2 µM (active).

As for `CCOc1ccc2c(c1)C(c1ccccc1)=NNC(c1ccccc1)=N2`, the Potency was 12.6 µM (active).

Consider `CCOC(=O)c1c[nH]c2cc(OCC(C)C)c(OCC(C)C)cc2c1=O`, for which the Potency was 0.199 µM (active).

For `C/C(=C\C(=O)OCCCCCCCCC(=O)O)C[C@@H]1OC[C@H](C[C@@H]2O[C@H]2[C@@H](C)[C@H](C)O)[C@@H](O)[C@H]1O`, the Potency was 1.12 µM (active).

`CC(=O)Nc1cccc(C(=O)/C=C/c2ccc(Br)cc2)c1`: the Potency is 14.1 µM (active).

For the molecule `COc1ccc(CNCc2ccc3ccccc3c2)c(OC)c1`, the Potency was 11.2 µM (active).

As for `Cc1ccc(C)c(N2CCN(S(=O)(=O)c3ccc4c(c3)NC(=O)CS4)CC2)c1`, the Potency is 11.2 µM (active).

In the case of `Cc1ccc(-c2nc(-c3cccnc3)sc2CC(=O)Nc2ccc(C)c(Cl)c2)cc1`, the Potency is 4.47 µM (active).

On to `Cn1c(=O)n(C)c2cc(NC(=O)CCl)ccc21`, for which the Potency is 2.24 µM (active).

For `O=C1CN(C(=O)c2ccc(Cl)c(S(=O)(=O)N3CCc4ccccc43)c2)c2ccccc2N1`, the Potency is 12.6 µM (active).

As for `COc1ccc(C(=O)/C=C/c2cccnc2)c(OC)c1`, the Potency was 7.94 µM (active).

Take `Cc1cccc(N(Cc2ccccc2)C(=O)CN2C(=O)NC3(CCCCC3C)C2=O)c1` (configuration not stated): the Potency is 12.6 µM (active).

For `CSc1nnc2c3ccccc3n(CCc3ccccc3)c2n1`, the Potency is 15.8 µM (active).

Regarding `CC(C)(C)c1nc(SCC(=O)Nc2nc3c(s2)CCCC3)c2ccccc2n1`, the Potency was 4.47 µM (active).

Turning to `COc1cc(/C=C/C(=O)c2ccc(Cl)s2)cc(OC)c1O`, the Potency was 14.1 µM (active).

Regarding `CCN(CC)CCNC(=O)C1c2cc(OC)c(OC)cc2C(=O)N2CCc3ccccc3C12` (configuration not stated), the Potency was 7.08 µM (active).

Take `O=C(COC(=O)c1ccc(O)cc1O)Nc1ccc2ccccc2c1`: the “activity change, negative = inhibition” value was 34.1%.

In the case of `O=C(O)CCNS(=O)(=O)c1cccc(Br)c1`, the “activity change, negative = inhibition” value was -11.5%.

As for `OCC1(CCOc2ccccc2)CCN(Cc2nc3ccc(F)cc3[nH]2)CC1`, the Potency is 12.6 µM (active).

Regarding `Cc1c(C)n2c(SCC(=O)Nc3ccc4c(c3)OCCO4)nnc2[nH]c1=O`, the Potency is 4.47 µM (active).

For the molecule `CC[C@]1([C@H]2O[C@@H]([C@@H]3O[C@](O)(CO)[C@@H](C)C[C@H]3C)C[C@H]2C)CC[C@@H]([C@]2(C)CC[C@@]3(C[C@@H](O)[C@@H](C)[C@@H]([C@H](C)[C@H](OC)[C@H](C)C(=O)O)O3)O2)O1`, the Potency is 0.141 µM (active).

On to `Cn1c(=O)c(=O)n(C)c2cc(N3CCCCC3)c(NS(=O)(=O)c3ccc(Br)cc3)cc21`, for which the Potency is 11.2 µM (active).

As for `C[C@H]1CN=C2N(CCNC(=O)CCC3CCCCC3)[C@H](Cc3ccc(O)cc3)CN21`, the Potency is 11.2 µM (active).

`CCCC1O[C@@H]2CC3C4CCC5=CC(=O)C=C[C@]5(C)C4C(OC(C)=O)C[C@]3(C)[C@]2(C(=O)COC(C)=O)O1` (some centres not stated): the Potency is 7.08 µM (active).

As for `CCCSc1ccc(-c2nn(-c3ccccc3)cc2/C=C(/C#N)C(=O)NCCCOC)cc1`, the Potency is 5.62 µM (active).

Turning to `CCOc1ccc(S(=O)(=O)N2CCN(C(=O)CCOc3ccccc3C)CC2)cc1`, the Potency is 12.6 µM (active).

Take `COc1cc(/C=C2\COC/C(=C\c3ccc(O)c(OC)c3)C2=O)ccc1O`: the Potency is 6.31 µM (active).

For `CCOC(=O)c1cnc2c(C)c(Cl)ccc2c1NCCCN1CCOCC1`, the Potency was 14.1 µM (active).

On to `Cc1ccc(S(=O)(=O)Nc2cccc3cccnc23)cc1`, for which the Potency is 7.08 µM (active).

Consider `Cc1ccc(NC(=O)CN(C)C(=O)c2cccc(S(=O)(=O)NCc3ccco3)c2)cc1`, for which the “activity change, negative = inhibition” value is -19.7%.

Take `Cc1ccc(C(=O)NCC(=O)NCCCc2ccccc2)s1`: the “activity change, negative = inhibition” value is -8.96%.

Turning to `CCOC(=O)c1c(C)[nH]c(C(=O)Nc2cc(OCC)c(N3CCOCC3)cc2OCC)c1C`, the Potency is 2.51 µM (active).

`O=C(c1ccc(S(=O)(=O)Cc2ccccc2Cl)c([N+](=O)[O-])c1)N1CCOCC1`: the Potency was 10 µM (active).

Take `O=[N+]([O-])/C=C\c1ccc(N2CCCC2)c(F)c1`: the “activity change, negative = inhibition” value was -22.9%.

Regarding `CC(C)NC(=O)NC(=O)COC(=O)c1ccccc1Oc1ccccc1`, the “activity change, negative = inhibition” value was -39.6%.

As for `O=C(Nc1ccc(F)cc1)c1ccc(CN2CCc3ccccc3C2)cc1`, the Potency was 12.6 µM (active).

Consider `COc1ccc(NC(=O)Cc2ccc(Cl)cc2)cc1S(=O)(=O)N1CCCCC1`, for which the Potency is 12.6 µM (active).

As to `CC(C)c1ccc(/C=C/C(=O)NC(=S)NN2CCOCC2)cc1`, the “activity change, negative = inhibition” value is -43.1%.

Consider `CC1CN(C(=O)N2c3ccccc3Sc3ccccc32)CC(C)O1` (configuration not stated), for which the Potency was 14.1 µM (active).

In the case of `Cc1cccc(C2Nc3ccccc3C(=O)N2c2ccccc2)n1` (configuration not stated), the “activity change, negative = inhibition” value was -25.3%.

As for `CCOc1ccc2nc(C)cc(Nc3cccc([N+](=O)[O-])c3)c2c1`, the Potency was 2 µM (active).

For the molecule `CCn1c2ccccc2c2cc(/C=N/n3cn[nH]c3=S)ccc21`, the Potency was 12.6 µM (active).

With `C/C(N)=C(/C#N)C(=O)COC(=O)c1cc(C)n(-c2ccc(F)cc2)c1C`, the Potency was 10 µM (active).

As for `Nc1c(C(=O)CSc2nc3ccccc3o2)c(=O)[nH]c(=O)n1C1CC1`, the Potency is 14.1 µM (active).

As to `COc1ccc(C(=O)/C(=C\c2ccco2)N2C=CC=CC2=C(C#N)C#N)cc1`, the Potency was 15.8 µM (active).

Turning to `CN(c1ccccc1)S(=O)(=O)c1cc(C(=O)N2CCN(c3ncccn3)CC2)ccc1Cl`, the Potency is 11.2 µM (active).

On to `COc1ccc(C(C)=O)cc1CSc1nc2ccccc2c(=O)n1-c1ccccc1C`, for which the Potency was 7.08 µM (active).

For the molecule `COc1ccc(-c2c(-c3ccc(OC)c(C)c3O)n[nH]c2C)cc1`, the Potency is 14.1 µM (active).

Regarding `CN(Cc1ccc(Cl)c(Cl)c1)C(=O)C1=CC=CN2CCS(=O)(=O)N=C12`, the Potency is 7.94 µM (active).

Take `COc1ccc(S(=O)(=O)N2CCCCCC2)cc1C(=O)N(C)CC(=O)Nc1cc(C)ccc1C`: the Potency was 7.94 µM (active).

As to `COCCNC(=O)/C(C#N)=C/C=C/c1ccccc1[N+](=O)[O-]`, the Potency is 11.2 µM (active).

Take `CC(C)C(=O)N1CCN(c2ccc(NC(=O)c3ccc([N+](=O)[O-])o3)cc2)CC1`: the Potency was 8.91 µM (active).

As to `CCC[C@H]1C[C@H](C(=O)N[C@@H]([C@H]2O[C@@H](SC)[C@@H](O)[C@@H](O)[C@@H]2O)[C@H](C)Cl)N(C)C1`, the Potency was 0.631 µM (active).

On to `Cc1ccc(S(=O)(=O)Nc2cc(=O)[nH]c(SCc3ccc(Cl)cc3)n2)cc1`, for which the Potency was 11.2 µM (active).

As to `CCOC(=O)C1(CCc2ccccc2)CCN(Cc2ccccn2)CC1`, the Potency was 4.47 µM (active).

Take `NC(=O)COc1ccc(C(=O)/C=C2/C(=O)Nc3ccccc32)cc1`: the “activity change, negative = inhibition” value was -13.9%.
